Data taken from the supplement of paper PMC7156485.

system: HCC1569; assay: H1.0 immunofluorescence intensity relative to DMSO (% of DMSO); higher = stronger H1.0 induction, active = 140 or more; settings: concentration: 10 µM; 24 h
In short: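 Cells were seeded at 800 per well in 384-well plates with RPMI containing 10% FBS; both HCC1569 and TDF lines were used. Compounds were added at 10 µM for 24 h at 37 °C, in triplicate, before fixation in 3.7% formaldehyde and staining with a rabbit anti-H1.0 antibody, an AlexaFluor 647 secondary and DAPI. H1.0 nuclear intensity or cell number is reported as percent of the plate control using the median of replicates, and HCC1569 values were smoothed for positional effects.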
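Further: TDF is a line of transformed human dermal fibroblasts of mesenchymal origin.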

H1.0 immunofluorescence intensity, inactive:
COc1ccc(CC(=O)NC(N=C(NC#N)Nc2cccc3ncccc23)C(C)(C)C)cc1OC (configuration not stated) 96.8
CN1CCCC1c1cccnc1.Cc1ccc(C(=O)OC(C(=O)O)C(OC(=O)c2ccc(C)cc2)C(=O)O)cc1 (stereo not drawn) [(+)-Nicotine (+)-di-p-toluoyl tartrate] 99.5
CC(C)NCC(O)c1cc(O)cc(O)c1.CC(C)NCC(O)c1cc(O)cc(O)c1.O=S(=O)(O)O (configuration not stated) [Metaproterenol hemisulfate] 93.4
Cc1ccc(NC2=CC(=O)c3sc(C)nc3C2=O)cc1 [Cdk4 Inhibitor III] 105
CC1CC2C3CCC4=CC(=O)C=CC4(C)C3(F)C(O)CC2(C)C1(O)C(=O)CO (configuration not stated) [Dexamethasone] 112
O=c1[nH]c2cc(Cl)ccc2c(O)c1-c1cccc(Oc2ccccc2)c1 88.2
NS(=O)(=O)c1cc2c(cc1Cl)NC(C1CC3C=CC1C3)NS2(=O)=O (configuration not stated) [Cyclothiazide] 99.5
CC(C)Cc1ccc(C(C)C(=O)O)cc1 (racemic) 97.7
CN(C)CCCSc1ccccc1NC(=O)C=Cc1ccccc1 [Cinanserin] 107
CCCCCC(O)C=CC1C=CC(=O)C1CCCCCCC(=O)O (configuration not stated) [Prostaglandin A1] 93.8
CCCCCCCCCCCCCCCCn1cc[n+](Cc2ccccc2)c1C.[I-] 106
O=C(Nc1cccc(C(=O)Nc2ccc(S(=O)(=O)[O-])c3cc(S(=O)(=O)[O-])cc(S(=O)(=O)[O-])c23)c1)Nc1cccc(C(=O)Nc2ccc(S(=O)(=O)[O-])c3cc(S(=O)(=O)[O-])cc(S(=O)(=O)[O-])c23)c1.[Na+].[Na+].[Na+].[Na+].[Na+].[Na+] 96
